The whole screen tested about 310,000 compounds, of which about 14,000 (4.5%) showed an effect of 50% or more. The effect is printed as a negative number. The sample as a whole holds a higher share of strong results than the screen did.
These compounds were tested against human ether-à-go-go-related gene (hERG) potassium channel (human, UniProt Q12809) (assay: primary screen, population patch clamp on CHO cells stably expressing hERG; higher = less effect of the substance).
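Also: peak tail current of the secondary pulse compared with the same well before compound.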

Sequence of human ether-à-go-go-related gene (hERG) potassium channel (Q12809 whole entry, looked up): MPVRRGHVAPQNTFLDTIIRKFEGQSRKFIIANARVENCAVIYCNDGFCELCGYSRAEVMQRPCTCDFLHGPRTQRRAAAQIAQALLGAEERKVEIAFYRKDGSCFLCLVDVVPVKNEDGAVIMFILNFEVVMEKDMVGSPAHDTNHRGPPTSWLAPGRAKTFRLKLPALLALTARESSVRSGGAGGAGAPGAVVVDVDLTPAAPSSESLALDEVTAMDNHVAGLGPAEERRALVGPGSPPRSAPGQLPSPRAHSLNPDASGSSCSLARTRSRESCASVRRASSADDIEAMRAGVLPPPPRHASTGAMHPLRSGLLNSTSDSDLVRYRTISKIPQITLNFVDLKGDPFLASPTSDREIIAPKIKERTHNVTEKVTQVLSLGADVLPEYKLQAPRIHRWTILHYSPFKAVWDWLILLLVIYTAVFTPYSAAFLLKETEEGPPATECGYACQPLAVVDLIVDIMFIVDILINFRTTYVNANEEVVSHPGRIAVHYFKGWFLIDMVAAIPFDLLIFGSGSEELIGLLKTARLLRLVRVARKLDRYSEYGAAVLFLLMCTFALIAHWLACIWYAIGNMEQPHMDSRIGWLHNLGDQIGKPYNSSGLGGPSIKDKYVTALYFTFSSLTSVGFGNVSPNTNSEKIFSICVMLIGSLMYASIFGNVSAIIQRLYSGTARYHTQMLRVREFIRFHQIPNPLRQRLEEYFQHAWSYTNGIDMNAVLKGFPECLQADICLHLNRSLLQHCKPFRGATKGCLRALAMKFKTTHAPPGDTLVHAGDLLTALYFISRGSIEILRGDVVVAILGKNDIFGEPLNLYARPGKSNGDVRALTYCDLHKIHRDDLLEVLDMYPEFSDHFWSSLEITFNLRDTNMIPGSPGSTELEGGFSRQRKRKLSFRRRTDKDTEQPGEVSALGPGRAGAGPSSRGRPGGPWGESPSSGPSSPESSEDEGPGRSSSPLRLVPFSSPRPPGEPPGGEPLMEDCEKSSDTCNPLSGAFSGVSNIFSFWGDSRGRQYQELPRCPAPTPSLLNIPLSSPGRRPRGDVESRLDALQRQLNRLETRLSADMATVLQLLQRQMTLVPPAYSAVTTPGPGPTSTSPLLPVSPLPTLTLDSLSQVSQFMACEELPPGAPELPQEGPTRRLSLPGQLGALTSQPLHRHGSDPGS

| SMILES | hERG current change (%, negative = inhibition) at 10uM [%] |
| --- | --- |
| COc1ccc2c(c1)[nH]c1c(=O)n(CCCn3ccnc3)cnc12 | -35.1 |
| CC1Cc2cc(S(=O)(=O)N3CCCC(C(=O)N4CCCCC4)C3)ccc2N1C(=O)C1CC1 (stereo not shown) | -4.84 |
| COc1ccc(C(=O)N2CCN(c3c(C)cccc3C)CC2)cc1OC | -68.8 |
| Cc1ccc(NC(=O)CN(C)Cc2ccc(Cl)cc2)cc1 | -8.48 |
| ONC(=Nc1ccccc1Cl)c1ccccc1Cl | -14 |
| O=C(CN1CCCCC1)NNc1nc(-c2ccccc2)c2cc(Cl)ccc2n1 | -58 |
| CCCCC(=O)N1C/C=C\C(c2ccc(OC)cc2)N(Cc2ccc(F)cc2)C(=O)[C@H]1Cc1ccccc1 (stereo partly shown) | 7.51 |
| CCOc1ccc(N2CC(C(=O)OCC(=O)c3ccc(OC)cc3)CC2=O)cc1 (stereo not shown) | -56 |
| CCN(CC)CCn1c(=S)[nH]c2ncccc2c1=O | -20.5 |
| COCC(=O)N1CCC(n2nccc2NC(=O)c2ccccc2OC)CC1 | -1.85 |
| CCc1c(C)nc2cc(-c3cc(OC)cc(OC)c3)nn2c1N1CCN(CCN2CCOCC2)CC1 | -33.5 |
| O=C(Nc1cccnc1)c1cnn2c(C(F)F)cc(C3CC3)nc12 | -57.6 |
| CCOc1cc(C=C(C(=O)OC)C(=O)OC)ccc1OCc1ccc([N+](=O)[O-])cc1 | 4.17 |
| Cc1cccc(NC(=O)CN2CCN(C(=O)c3cncn3-c3ccc(F)cc3)CC2)c1C | -60.9 |
| O=C(COc1ccccc1)OCc1cc(-c2ccco2)on1 | 5.99 |
| COc1ccccc1N1CCN(CC(O)COc2cccc3ccccc23)CC1.Cl.O (stereo not shown) | -61 |
| CCCCN(CC(=O)NC(C)(C)C)C(=O)C(=O)Nc1ccc2c(c1)OCCO2 | -0.704 |
| C/C(=N\N=c1/sc2ccccc2n1C)c1ccc(N2CCOCC2)cc1 | 18.9 |
| COCCCNC(=O)CCCCCNS(=O)(=O)c1ccc(Br)cc1 | -21.4 |
| O=C(N/N=C/c1cccnc1)c1ccc([N+](=O)[O-])cc1 | -7.74 |
| CCOC(=O)C1(CCc2ccccc2)CCN(Cc2ccccn2)CC1 | -74.3 |
| O=C(NCC(c1ccco1)N1CCc2ccccc2C1)C(=O)Nc1ccc(F)cc1F (stereo not shown) | -0.136 |
| Clc1ccccc1/C=C/c1nc(-c2cccnc2)no1 | 6.16 |
| COc1ccccc1N1CCN(C(=O)c2sc3nc(-c4ccc(F)cc4)cn3c2C)CC1 | -34 |

| SMILES | hERG current change (%, negative = inhibition) at 10uM [%] |
| --- | --- |
| CC1CCN(S(=O)(=O)c2ccc3c(c2)N(CC(=O)NCCCN2CCCCC2)C(=O)CS3)CC1 | -10.6 |
| Cc1cc(NC(=O)Nc2ccc(F)cc2)no1 | -8.3 |
| O=C(Nc1ncc2c(n1)CC(c1cccc(Cl)c1)CC2=O)c1ccco1 (stereo not shown) | -39 |
| O=C(Nc1cc(Cl)cc(Cl)c1)c1cccc(OC(F)F)c1 | -2.79 |
| CC(=O)c1ccc(S(=O)(=O)N2CCC(Oc3ccc(-n4cnnn4)cc3)CC2)cc1 | 21.9 |
| CSCCC(NC(=O)COc1ccccc1)C(=O)N1CCN(C(C)=O)CC1 (stereo not shown) | -5.67 |
| Cc1cccc(C(=O)NCC(=O)N2CCC2)c1 | 2.59 |
| O=C(NCc1cccnc1)c1cccc2c1C(=O)N(Cc1cccnc1)C2 | -11 |
| Cc1ccc(S(=O)(=O)N2CCN(CC(=O)N/N=C/c3ccc(Br)s3)CC2)cc1 | -49 |
| CC(=O)c1ccc(N2CCN(C(=O)Cc3cccs3)CC2)cc1 | -33.3 |
| O=C(Nc1cccc(-c2nc3ccccc3s2)c1)c1cccs1 | -53.1 |
| COc1ccc(Nc2nccc(-c3ccc(C#N)cc3)n2)cc1 | 1.36 |
| CN1C(=O)NC(c2ccccc2Cl)C2=C1CC(C)(C)CC2=O (stereo not shown) | 5.71 |
| Cc1ccc(C(=O)N2CCCC(N3CCN(c4cccc(C(F)(F)F)c4)CC3)C2)s1 (stereo not shown) | -51 |
| CCCN(CCC)CCCNC(=O)c1cn(C)c2ccc(S(=O)(=O)N(C)C3CCCCC3)cc2c1=O | -73.7 |
| C(=C\c1ccccc1)/CSc1nnc(-c2ccncc2)n1Cc1ccco1 | -63.9 |
| OC(CNC1Cc2ccccc2C1)COc1ccc(Cl)cc1 (stereo not shown) | -68.8 |
| CCCNC(=S)NC1CC2CCC(C1)N2Cc1ccccc1 (stereo not shown) | -35.7 |
| O=C(Nc1ccc(N2CCOCC2)c(F)c1)c1cccs1 | 1.9 |
| O=C(Nc1nccs1)c1ccc(S(=O)(=O)N2CCCCC2)cc1 | 3.29 |
| Cc1cc2c(cc1S(=O)(=O)CCC(=O)Nc1cccc(C(F)(F)F)c1)OCC(=O)N2 | -54 |
| CC1CCN(CCc2nc3cc(NC(=O)Nc4ccccc4)ccc3n2C)CC1 | -44.4 |
| CCc1cccc(C)c1NC(=S)NCC(c1cccnc1)N(C)C (stereo not shown) | 5.1 |
| CCC(Sc1nc2n[nH]c(C)c2c(=N)n1-c1cc(Cl)ccc1C)C(=O)N1CCOCC1 (stereo not shown) | -0.58 |

| SMILES | hERG current change (%, negative = inhibition) at 10uM [%] |
| --- | --- |
| Fc1ccc(N2CCN(c3cnc4ccccc4n3)CC2)cc1 | 6.24 |
| COc1ccc(NC(=O)c2cc([N+](=O)[O-])ccc2N2CCCCC2)cc1 | 4.86 |
| CCCCCCCCN1[C@@H](CC(=O)O)c2cc(F)ccc2S1(=O)=O | 7.81 |
| O=S(=O)(Cc1ccccc1)Nc1cccc(F)c1 | 15.2 |
| Cc1ccccc1N(CC(=O)NCCSC1CCCCC1)S(=O)(=O)c1ccccc1 | -16 |
| Cc1nc(C(=O)Nc2ccc(F)cc2)nn1-c1ccc([N+](=O)[O-])cc1 | -67.4 |
| COc1ccc(S(=O)(=O)N2CCC(C(=O)N[C@@H](C)C(=O)NC3CCCC3)CC2)cc1 | 13.4 |
| CCCOc1ccc(C(C)=O)cc1CC(C(N)=O)C(N)=O | 14.9 |
| Brc1ccccc1-c1nnc(COc2ncnc3c2cnn3-c2ccccc2)o1 | 7.27 |
| Cc1ccc(-n2nc3c(N4CCC(C(=O)N5CCN(C)CC5)CC4)nnc(C)c3c2C)cc1 | 11.9 |
| CCOc1ccc(C(C)=O)cc1CSc1nc(C)cc(C)n1 | -6.21 |
| CC(=O)N1CCC2(CC1)CC(=O)c1cc(Cl)ccc1O2 | -55.2 |
| O=C(c1cccc(Cl)c1)N1CCC(N2CCC(C(=O)N3CCCC3)CC2)CC1 | -49.1 |
| N#Cc1ccc(S(=O)(=O)N2CCC(C(=O)N3CCN(Cc4ccc5c(c4)OCO5)CC3)CC2)cc1 | -74.2 |
| Cc1ccc(NC(=O)NCc2ccccn2)cc1 | 37.7 |
| COc1ccc(O)c(-c2cc(-c3cccs3)[nH]n2)c1 | 0.169 |
| COc1cc(C(=O)Nc2ccccc2N2CCN(S(C)(=O)=O)CC2)cc(OC)c1OC | -29.9 |
| Cc1ccc(NC(=O)c2cccc(S(=O)(=O)N3CCN(c4ccccc4)CC3)c2)nc1 | -1.19 |
| COc1cccc(N2CC(NC(=O)c3cccc4ccccc34)CC2=O)c1 (stereo not shown) | -6.44 |
| C[N+]1(C)CCC(OC(=O)C(c2ccccc2)c2ccccc2)CC1.[I-] | 1.2 |
| CC(C)n1cc(C(=O)N2CCCC(N3CCN(c4ccc(F)cc4)CC3)C2)cn1 (stereo not shown) | -34.9 |
| COc1cc(C(C)=O)ccc1OC(=O)C(C)N1C(=O)c2ccccc2C1=O (stereo not shown) | -13 |
| C=CCn1c(SCc2cccc(C#N)c2)nnc1-c1ccccc1O | -30.4 |
| COC(=O)c1sccc1NC(=O)Nc1ccccc1F | 13.4 |

| SMILES | hERG current change (%, negative = inhibition) at 10uM [%] |
| --- | --- |
| CN1C(=O)C(C)(C)c2cc(S(=O)(=O)N3CCCC(C(=O)NCc4ccc(Cl)cc4)C3)ccc21 (stereo not shown) | -8.2 |
| Cc1cccc(-n2c(Cc3ccccc3)nnc2SCc2ccc([N+](=O)[O-])cc2)c1 | -37.6 |
| Cc1ccc(NS(=O)(=O)c2cccc(C(=O)NCC(c3cccs3)N3CCOCC3)c2)cc1 (stereo not shown) | -14.3 |
| COC(=O)C1CCN(C(=O)/C=C/c2ccccc2)CC1 | 4.21 |
| O=C1NC(=O)N(c2ccccc2F)C(=O)/C1=C/c1ccc(Sc2nc3ccccc3[nH]2)o1 | -4.03 |
| CCOc1ccc(CNc2nc3ccccc3n2CCN2CCOCC2)cc1.Cl | -64.2 |
| COc1ccc(OC)c(CNCc2ccc3c(c2)OCO3)c1.O=C(O)C(=O)O | -4.43 |
| CCOC(=O)Cn1c(=O)oc2cc(S(=O)(=O)N3CCCc4ccccc43)ccc21 | -26.9 |
| NC(=O)Cc1nc2scc(-c3ccccc3)c2c(=O)[nH]1 | 37.9 |
| N#C/C(=C\N1CCCCC1)S(=O)(=O)c1ccc(Cl)cc1 | 15.6 |
| Cc1cc(C)n(-c2nnc(C)n2NS(C)(=O)=O)n1 | 14.6 |
| Cc1ccc(OCC(=O)NC(C)c2ccc(Cl)c(Cl)c2)c([N+](=O)[O-])n1 (stereo not shown) | -21.4 |
| COc1ccccc1NC(=O)N1CCCC1C(=O)NCc1cccs1 (stereo not shown) | 0.509 |
| CCCCC(=O)Nc1ccc(N2CCN(C(=O)c3ccco3)CC2)cc1 | -18.1 |
| CS(=O)(=O)NCc1nnc2n1-c1ccc(Cl)cc1C(c1ccccc1)=NC2 | 6.2 |
| CS(=O)(=O)Nc1ccc(C(=O)NC2CCCCC2)cc1 | -0.845 |
| CCCOc1ccc(C(=O)CCN2CCCCC2)cc1.Cl | -31.6 |
| COC(=O)c1ccc(-c2nc3ccccc3[nH]2)cc1 | 17.8 |
| Cn1c(=O)c2c(nc(N3CCCC3)n2C)n(C)c1=O | 10 |
| CC(NC(=O)NC1CCCCC1)c1ccccc1 (stereo not shown) | -3.12 |
| Cc1cccc(OCC(=O)N2CCCc3ccccc32)c1 | 8.85 |
| CC(C)c1csc2nc3n(c(=O)c12)CCCCC3 | -10.7 |
